# Assay results reported in PubChem BioAssay AID651820 (National Center for Advancing Translational Sciences (NCATS), 2012).
# Values joined by “and” are separate entries in the source; they are usually repeats but may differ in a detail not shown here. Identical values can stand only once. The campaign covered roughly 340,000 compounds. About 12,000 (3.5%) were called active. Not shown: some 18% with an inconclusive outcome. The sample holds actives, similar compounds and a random draw of the others, so the mix is not that of the screen. Calls follow the shape of the dose curve; as a rule, active = well fitted inhibition curve with a large enough effect; inconclusive = small, poorly fitted or top-dose-only effect, or another doubt; inactive = no such curve, though single readings can be large or run the other way. A structure can be active in one record and inactive in another.
# Test: qHTS Assay for Inhibitors of Hepatitis C Virus (HCV)
# Conditions: Huh7.5.1 HCVcc-Cre infection, luciferase reporter, 44 h; series mostly up to 41.8 µM; activity change, negative = inhibition: at the top concentration
# Description: Hepatitis C virus (HCV) infects about 200 million people in the world. Many infected people progress to chronic liver disease including cirrhosis with a risk of developing liver cancer. To date, there is no effective vaccine for hepatitis C. Current therapy based on interferon is only effective in about half of the patients and is associated with significant adverse effects. The fraction of people with HCV who can complete a successful treatment is estimated to be no more than 10 percent. Recent development of direct-acting antivirals against HCV, such as protease and polymerase inhibitors, is promising but still requires combination with peginterferon and ribavirin for maximal efficacy. In addition, these agents are associated with high rate of resistance and many have significant side effects. Due to the lack of a culture system for infectious HCV, the search for new HCV drugs has been greatly hampered. […] High-throughput screening (HTS) with an infectious HCV system would cover the complete spectrum of potentially druggable targets in all stages of HCV lifecycle, and would have more biological relevance than other cell-based assays. Moreover, targeting several key processes in the viral life cycle may not only increase antiviral efficacy; more importantly, it may also reduce the capacity of the virus to develop resistance to the compound. The goal of this project is to identify novel HCV inhibitors as new therapies for hepatitis C, using a highly sensitive and specific assay platform which is based on a HCV infectious cell culture system established in the laboratory and adapted for high-throughput HCV drug screen. NIH Chemical Genomics Center [NCGC] NIH Molecular Libraries Probe Centers Network [MLPCN] MLPCN Grant: MH095511 Assay Submitter (PI): Jake Liang, NIDDK
# The assay will start with plating 1,000 cells/well in 3 µL volume and culture for 4 h. Then 23 nL of compounds from the library collection will be added to each well, followed by adding 2.5 µL of HCVcc-Cre virus (~ 0.5 moi) and further cultured for 44 h before the luciferase assay. A volume of 4.5 µL luciferase substrates will be added to each well and the plates will be incubated at room temperature for 15 min. and then read for 15 sec. for the luciferase activity
# % is scaled to controls: 0 for no effect and ±100 for the full control effect.
Compound,"activity change, negative = inhibition",Potency
COc1ccc(-c2cc(C(F)(F)F)nc(SCCC(=O)NCc3ccco3)n2)cc1,-54.1% (inactive),
COc1ccc(S(=O)(=O)N2CCOCC2)cc1NC(=O)COc1ccccc1,-5.17% (inactive),
O=C(c1ccc2c(c1)N(Cc1ccc(F)cc1)C(=O)c1ccccc1S2(=O)=O)N1CCN(c2ccccn2)CC1,,25.1 µM (active)
COc1ccc(CNCCc2ccc3c(c2)OCO3)c(OC)c1OC,13.6% (inactive),
O=c1oc(-c2ccco2)nc2sc3c(c12)CCCCC3,0.369% (inactive),
CC(C)(C)OC(=O)N(Cc1ccccc1)Cc1ccc(OCc2cccc(NC(=O)c3ccccc3)c2)cc1,-4.99% [at 8.37 µM] (inactive),
OCCCNc1nccc(-c2cc(Nc3cccc(Cl)c3)ncn2)n1,,2.82 µM (active)
O=C1c2ccccc2C(=O)C1C(=O)C1CC1,0.357% (inactive),
COc1ccccc1N1CCN(C(=O)Cn2nnc(-c3cccs3)n2)CC1,-8.71% (inactive),
N#Cc1c2c(c(-c3ccccc3)[nH]c1=O)CCCC2,-1.49% (inactive),
CN(C)C1=NC[C@H](Cc2ccccc2)N1CCc1ccc(F)cc1,9.99% (inactive),
CN1C(C(=O)NCc2ccco2)CC2Cn3c(nc4ccccc43)C21 (stereo not given),10.9% (inactive),
C[C@@H]1CN([C@@H](C)CO)C(=O)c2cc(NC(=O)C3CC3)ccc2O[C@H]1CN(C)C,19.1% (inactive),
Cc1noc(C)c1NC(=O)Nc1cccc2c1O[C@H](CN(C)S(=O)(=O)c1c(C)noc1C)[C@@H](C)CN([C@H](C)CO)C2=O,2.45% (inactive),
Cc1ccc(NC(=O)CN(C)C(=O)c2cccc(S(=O)(=O)N3CCCC3)c2)cc1,3.18% (inactive),
Cc1[nH]c2ccccc2c1/C=N/NC(=O)CNC(=O)c1ccc2c(c1)OCO2,-8.97% (inactive),
CC(C)(CCl)C(=O)Nc1ccc(Sc2ccc(F)cc2)cc1,-12.8% (inactive),
Cn1cccc1C(=O)OCC(=O)c1ccc(Br)s1,11% (inactive),
CC(=O)N1c2ccc(S(=O)(=O)N3CCCC(C(=O)Nc4ccc(C)cc4C)C3)cc2CC1C (stereo not given),-8.23% (inactive),
CCCCN(CC)CCCNC(=O)CS(=O)(=O)Cc1nc(-c2cccc(OC)c2)oc1C,,inactive and 20 µM (active)
COc1ccc(C)cc1S(=O)(=O)NC1CCCCC1,14.2% (inactive),
CCn1c2c(c3ccc(OC)cc31)CCCC2=O,,1.26 µM (active)
OCCCNc1nc(-c2ccccc2)c2cc(Cl)ccc2n1,-24.5% (inactive),

Compound,"activity change, negative = inhibition",Potency
CN1CCN(C2Cc3ccc(Cl)cc3Sc3ccc(F)cc32)CC1 (stereo not given),,31.6 µM (active)
Brc1ccc(CN2CC[C@H]3C=CCc4cccc(c43)C2)cc1,-12.9% (inactive),
CN(CC(=O)O)C(=O)c1ccccc1,-4.81% (inactive),
Cc1ccc(N2CC(C(=O)Nc3cc(Cl)ccc3-n3cncn3)CC2=O)cc1 (stereo not given),8.85% (inactive),
CC(=O)Nc1ccc(NC(=O)COC(=O)c2ccccc2C(=O)c2ccccc2)cc1,5.01% (inactive),
O=C(NCCc1ccccc1)C1CCN(S(=O)(=O)c2ccc(Br)s2)CC1,5.95% (inactive),
COc1ccccc1CNC(=O)c1ccc(CS(=O)(=O)c2ccccc2)o1,5.83% (inactive),
Cc1ccc(S(=O)(=O)N2[C@@H](c3ccc(Br)cc3)C(C(=O)O)=C[C@H]2CC2CCCC2)cc1,4.65% (inactive),
Cc1ccc2nc(C)cc(N/N=C/c3ccc(F)cc3)c2c1,-29.3% (inactive),
CC(CCN1CCN=C1N(C)C)c1ccccc1 (stereo not given),-8.02% (inactive),
CC(=O)N1c2ccc(S(=O)(=O)N3CCC(C(=O)NC4CCCCC4C)CC3)cc2CC1C (stereo not given),0.0955% (inactive),
C/C(=N\NC(=S)Nc1ccc(C)cc1)c1cc2ccccc2o1,,10 µM (active)
CN(Cc1ccccc1)C(=O)COC(=O)/C=C/c1ccc2c(c1)OCO2,-6.21% (inactive),
CC1=C(C(=O)OCc2ccccc2)C(c2ccc(C(F)(F)F)cc2)NC(=O)N1CCCCCC(=O)O (stereo not given),14% (inactive),
Cc1c(C(=O)Nc2cccc(S(=O)(=O)N3CCOCC3)c2)oc2ccccc12,,14.1 µM (active)
Cc1ccc2nc(-c3cccnc3)c(NC3CCCC3)n2c1,-28.5% (inactive),
Cc1ccc(S(=O)(=O)NC2CCCCCC2)cc1,-0.44% (inactive),
COc1ccc(C)cc1NC(=O)CSc1cccc[n+]1[O-],20.4% (inactive),
Cc1ccc(-c2cc(C(=O)N3CCC4(CC3)OCCO4)no2)cc1,-6.91% (inactive),
COc1ccccc1C(=O)NCCC(=O)NC1=NCCS1,5.53% (inactive),
CCOc1cc(NC(=S)NCc2ccco2)c(OCC)cc1NC(=O)c1ccco1,,2.82 µM (active)
O=C(Nc1ccccc1-c1nnn(CC(=O)N2CCN(c3ccccc3)CC2)n1)c1cccs1,,12.6 µM (active)
